Max response, Potency and outcome data for twelve molecules are collected here from PubChem BioAssay (Tox21).

“And” between values parts separate entries of the source, which are not always exact repeats. Equal entries are not always repeated. Records with an inconclusive call do not appear. Some structures have more than one record in an assay (separate samples or runs), and their calls can disagree. The source made the active and inactive calls. Calls come from the whole dose curve; as a rule, active = well fitted curve in the direction sought with a large enough effect in the repeat runs; inconclusive = weak or mixed curves; inactive = no such curve, though single readings can be large; an effect the other way counts as inactive or inconclusive.

A short description of experiment [1]: qHTS RealTime-Glo MT Cell Viability Assay in HEK293 cells - 40 hour (AID 1224874). Note: nearly all actives have a fitted effect of over 50% in size. Note: potency is the fitted concentration of half-maximal effect. To be noted: RealTime-Glo luminescence; max response: stronger effect = lower value. An outline of the steps:
(§1)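 Luminescence readout at each listed time point; HEK293, 600 cells/well, RealTime-Glo MT reagent added with cells; compounds pinned (23 nL in DMSO) after 5 h at 37 C; continuous culture at 37 C.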

The nature of experiment [2]: A CellTox Green Cytotoxicity Assay to monitor cytotoxicity in HEK293 cells - 24 hour (AID 1224875). Note: series mostly up to about 77 µM; nearly all actives have a fitted effect of over 45% in size. In a few lines:
(§2)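 Read-out: fluorescence of a cell-impermeant cyanine dye staining DNA of dead cells, proportional to cytotoxicity. HEK293, 600 cells/well with reagent, compound (23 nL DMSO) added after 5 h; reads at 0, 8, 16, 24, 32, 40 h.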

A short description of experiment [3]: A CellTox Green Cytotoxicity Assay to monitor cytotoxicity in HepG2 cells - 16 hour (AID 1224876). Note: nearly all actives have a fitted effect of over 45% in size. Note: potency is the fitted concentration of half-maximal effect. In a few lines: (§3)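 HepG2, 600 cells/well premixed w/ CellTox Green; 5 h settle, 37 C/5% CO2; pintool cpd add (DMSO); 37 C, 40 h; fluorescence read at 0, 8, 16, 24, 32, 40 h.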
Experiment [4] can be described thus: qHTS RealTime-Glo MT Cell Viability Assay in HepG2 cells - 32 hour (AID 1224877). Note: nearly all actives have a fitted effect of over 55% in size. Note: potency is the fitted concentration of half-maximal effect. In a few lines:
(§4)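 HepG2 suspension premixed with RealTime-Glo reagents is plated at 600 cells per well and left 5 h at 37 C/5% CO2. Compounds in DMSO then go in, and bioluminescence reflecting viable cell number is recorded over 40 h.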

Experiment [5] is described as follows: A CellTox Green Cytotoxicity Assay to monitor cytotoxicity in HepG2 cells - 24 hour (AID 1224878). Note: nearly all actives have a fitted effect of over 45% in size. Note: potency is the fitted concentration of half-maximal effect. An outline of the steps:
as §3

Experiment [6] in a line: A CellTox Green Cytotoxicity Assay to monitor cytotoxicity in HepG2 cells - 40 hour (AID 1224879). Note: nearly all actives have a fitted effect of over 40% in size. Note: potency is the fitted concentration of half-maximal effect. An outline of the steps:
as §3

Experiment [7] is described as follows: qHTS RealTime-Glo MT Cell Viability Assay in HEK293 cells - 0 hour (AID 1224880). Note: top concentration of the series differs between compounds; nearly all actives have a fitted effect of over 45% in size. An outline of the steps: as §1
Experiment [8] in a line: A CellTox Green Cytotoxicity Assay to monitor cytotoxicity in HEK293 cells - 32 hour (AID 1224881). Note: nearly all actives have a fitted effect of over 40% in size. Note: potency is the fitted concentration of half-maximal effect. An outline of the steps:
as §2

Experiment [9] in a line: A CellTox Green Cytotoxicity Assay to monitor cytotoxicity in HepG2 cells - 0 hour (AID 1224882). Note: nearly all actives have a fitted effect of over 35% in size. In a few lines: as §3
Experiment [10] in a line: A CellTox Green Cytotoxicity Assay to monitor cytotoxicity in HEK293 cells - 8 hour (AID 1224884). Note: nearly all actives have a fitted effect of over 35% in size. Note: potency is the fitted concentration of half-maximal effect. In a few lines: as §2
The nature of experiment [11]: qHTS RealTime-Glo MT Cell Viability Assay in HepG2 cells - 16 hour (AID 1224885). Note: nearly all actives have a fitted effect of over 50% in size. Note: potency is the fitted concentration of half-maximal effect. An outline of the steps: as §4
The nature of experiment [12]: qHTS RealTime-Glo MT Cell Viability Assay in HEK293 cells - 24 hour (AID 1224886). Note: nearly all actives have a fitted effect of over 50% in size. Note: potency is the fitted concentration of half-maximal effect. In a few lines:
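Reads taken at 0, 8, 16, 24, 32 and 40 h from the same wells. HEK293 cells (600/well) carried RealTime-Glo reagents from seeding, with compound added after a 5 h settle at 37 C.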

Experiment [13] in a line: qHTS RealTime-Glo MT Cell Viability Assay in HEK293 cells - 8 hour (AID 1224887). Note: nearly all actives have a fitted effect of over 50% in size. Note: potency is the fitted concentration of half-maximal effect. An outline of the steps: as §1
Experiment [14] in a line: A CellTox Green Cytotoxicity Assay to monitor cytotoxicity in HEK293 cells - 16 hour (AID 1224888). Note: nearly all actives have a fitted effect of over 35% in size. An outline of the steps: as §2
Experiment [15] can be described thus: qHTS RealTime-Glo MT Cell Viability Assay in HepG2 cells - 0 hour (AID 1224889). Note: nearly all actives have a fitted effect of over 50% in size. Note: potency is the fitted concentration of half-maximal effect. In a few lines: as §4
Experiment [16] in a line: A CellTox Green Cytotoxicity Assay to monitor cytotoxicity in HepG2 cells - 8 hour (AID 1224890). Note: nearly all actives have a fitted effect of over 45% in size. Note: potency is the fitted concentration of half-maximal effect. An outline of the steps:
as §3

Experiment [17] can be described thus: qHTS assay to identify small molecule antagonists of the estrogen receptor alpha (ER-alpha) signaling pathway using the BG1 cell line in the presence of 0.1 nM 17-beta-estradiol - cell viability counter screen (AID 1259241). Note: nearly all actives have a fitted effect of over 40% in size. In a few lines:
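In this screen, hormone-deprived VM7Luc4E2 cells were seeded at 4,000 per well, dosed with compound and 0.1 nM estradiol final, and incubated 22 hr at 37C and 5% CO2; fluorogenic live-cell protease signal reported viability.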

Experiment [18] in a line: qHTS assay to identify small molecule antagonists of the androgen receptor (AR) signaling pathway using the MDA cell line in the presence of 0.5 nM R1881 - cell viability counter screen (AID 1259242). Note: nearly all actives have a fitted effect of over 45% in size. Note: potency is the fitted concentration of half-maximal effect. An outline of the steps: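 Live-cell protease fluorescence, CellTiter-Fluor, 30 min at 37C. Cells: MDA-kb2, 3,000/well, preincubated 5 hr. Compounds plus 0.5 nM R1881 final, 16 hr, 37C, 0% CO2.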

The nature of experiment [19]: A CellTox Green Cytotoxicity Assay to monitor cytotoxicity in HepG2 cells - 32 hour (AID 1224883). Note: nearly all actives have a fitted effect of over 50% in size. In a few lines:
as §3
% is set by controls: 0 for no effect and ±100 for the full control effect.

With `COP(=O)(OC)C(O)C(Cl)(Cl)Cl` (stereo not drawn), the max response in [1] is -4.55% (inactive) and 3.86% (inactive). Also, the Potency result in experiment [2], in [3], in experiment [4], in [5], in experiment [6] and in [8] was “inactive” each time. Also, the Potency result in experiment [9], in [10], in experiment [11], in experiment [12], in experiment [13] and in [14] was “inactive” in each case. Also, the Potency entry in experiment [15], in experiment [16], in [17] and in [18] was “inactive” in each case. In addition, the molecule was called inactive in experiment [7].
For the molecule `COc1ccc(N)cc1`, in experiment [1], the max response was -4.85% (inactive) [middle of 4 runs]. Moreover, the Potency result in [2], in [4], in [8], in experiment [9], in [10] and in [11] was “inactive” in each case. Moreover, the Potency entry in experiment [12], in [13], in experiment [14], in [15], in experiment [16] and in experiment [17] was “inactive” in each case. Moreover, the Potency result in experiment [18] was “inactive”. For the same molecule, the Potency result is “inactive and 195 nM (active)” in [3]; “inactive and 219 nM (active)” in experiment [5]; “inactive and 245 nM (active)” in experiment [6]. Further, the molecule was called inactive in [7].
As to `O=c1[nH]c(=O)n(Cl)c(=O)n1Cl`, the max response in [1] is 3.74% (inactive) and 3.92% (inactive) and 2.88% (inactive). Moreover, the Potency entry in [2], in [3], in experiment [4], in experiment [5], in [6] and in [8] was “inactive” each time. Also, the Potency result in experiment [9], in experiment [10], in [11], in experiment [12], in experiment [13] and in [14] was “inactive” each time. Also, the Potency entry in experiment [15], in experiment [16], in [17] and in experiment [18] was “inactive” each time. The result in experiment [7] was inactive.
With `O=C(O)c1ccccc1O`, the max response in [1] is 2.39% (inactive) [middle of 5 runs]. Further, the Potency entry in experiment [2], in experiment [3], in experiment [4], in experiment [5], in [6] and in experiment [8] was “inactive” throughout. Besides, the Potency result in [9], in experiment [10], in experiment [11], in experiment [12], in [13] and in experiment [14] was “inactive” in each case. Moreover, the Potency result in experiment [15], in experiment [16], in experiment [17] and in experiment [18] was “inactive” each time. For the same molecule, the outcome in experiment [7] was inactive.
Consider `CCOP(=S)(OCC)Oc1ccc2c(C)c(Cl)c(=O)oc2c1`, for which the Potency in [1] was 12.4 µM (active) and 43.6 µM (active); in [12] it was 14 µM (active) and 43.6 µM (active) and inactive; in experiment [13], 12.4 µM (active) and 38.9 µM (active) and inactive. In addition, the max response in [1] is -24.9% (inactive). For the same molecule, the Potency entry in experiment [2], in [4], in [5], in experiment [6], in [8] and in [9] was “inactive” throughout. Further, the Potency result in [19], in experiment [10], in [11], in [14], in experiment [15] and in experiment [17] was “inactive” in each case. For the same molecule, the Potency result in [18] was “inactive”. Besides, in [7], the molecule was called inactive.
As for `CCCCCCn1cc[n+](C)c1`, the Potency was 19.7 µM (active) [middle of 5 runs] in experiment [1]; “inactive and 50 µM (active)” in experiment [4]; 22.2 µM (active) and 14 µM (active) and 17.7 µM (active) in [12]. In addition, the Potency result in [2], in experiment [5], in experiment [6], in experiment [8], in [9] and in experiment [19] was “inactive” each time. The Potency entry in experiment [10], in [11], in [13], in [14], in [15] and in experiment [17] was “inactive” in each case. Also, in experiment [7], the call was inactive.
Regarding `O=C(O)C(Cl)(Cl)Cl`, the max response in experiment [1] is 1.76% (inactive) and 3.09% (inactive). For the same molecule, the Potency entry in experiment [2], in [3], in experiment [4], in experiment [5], in experiment [6] and in experiment [8] was “inactive” each time. The Potency result in experiment [9], in experiment [10], in experiment [11], in experiment [12], in experiment [13] and in experiment [14] was “inactive” in each case. Also, the Potency entry in experiment [15], in experiment [17] and in experiment [18] was “inactive” in each case. For the same molecule, the molecule was called inactive in experiment [7].
Regarding `CCC[N+]1(C)CCCCC1`, in [1], the max response is -1.58% (inactive) and 7.15% (inactive) and 0.391% (inactive). Moreover, the Potency result in experiment [2], in experiment [3], in [5], in experiment [6], in experiment [8] and in [9] was “inactive” throughout. Also, the Potency entry in experiment [10], in experiment [11], in [12], in experiment [13], in [14] and in [15] was “inactive” throughout. Further, the Potency result in [17] and in experiment [18] was “inactive” in each case. Further, the Potency entry in experiment [4] is “inactive and 34.8 µM (active)”. Moreover, in experiment [7], the outcome was inactive.
As to `CCCCCCCCCCCCCCCCn1cc[n+](C)c1`, the Potency in experiment [1] was 7.93 µM (active) and 4.4 µM (active) and 2.76 µM (active); in experiment [4], “inactive and 49.4 µM (active) and 34.8 µM (active)”; in [5], “inactive and 44 µM (active) and 24.6 µM (active)”; in experiment [8], “inactive and 19.7 µM (active) and 24.6 µM (active)”; in experiment [10], “inactive and 49.4 µM (active)”; in experiment [11], “inactive and 49.4 µM (active) and 49.1 µM (active)”. In addition, the Potency entry in experiment [13] was “inactive and 55.4 µM (active) and 55.1 µM (active)”; in experiment [16], “inactive and 55.4 µM (active) and 55.1 µM (active)”; in [18], “inactive and 34.7 µM (active) and 48.7 µM (active)”. In addition, in [1], the max response is 12.2% (inactive). Besides, the result in experiment [7] was inactive. Further, the Potency result in experiment [9] and in experiment [15] was “inactive” each time.
`C[C@]12CCC(=O)C=C1CC[C@@H]1[C@@H]2CC[C@]2(C)C(=O)CC[C@@H]12`: the Potency in experiment [1] was 24.1 µM (active) and 24.5 µM (active); in [6], “inactive and 49 µM (active)”; in [12], 27.1 µM (active) and inactive; in experiment [15], 34.1 µM (active) and 21.9 µM (active) and inactive. The max response in [1] is -20.4% (inactive). The Potency result in [2], in experiment [4], in experiment [5], in experiment [8], in [9] and in experiment [10] was “inactive” in each case. For the same molecule, the Potency entry in [11], in experiment [13], in experiment [14], in experiment [17] and in experiment [18] was “inactive” throughout. Further, the call in experiment [7] was inactive.
On to `O=C(O)c1nc(Cl)ccc1Cl`, for which, in experiment [1], the max response is 3.62% (inactive) and 10.3% (inactive) and 7.66% (inactive). Moreover, the Potency result in experiment [2], in experiment [3], in experiment [4], in [5], in experiment [6] and in experiment [8] was “inactive” throughout. Besides, the Potency result in [9], in experiment [19], in experiment [10], in experiment [11], in [12] and in experiment [13] was “inactive” in each case. The Potency result in experiment [14], in experiment [15], in experiment [17] and in experiment [18] was “inactive” each time. Moreover, the molecule was classed as inactive in experiment [7].
Turning to `Oc1cccc2cccnc12`, the Potency in [1] was 13.9 µM (active) and 23.3 µM (active) and 12.7 µM (active); in experiment [4], “inactive and 3.09 µM (active)”; in experiment [8] it was 17.5 µM (active) and 6.16 µM (active) and inactive; in experiment [11], “inactive and 3.89 µM (active)”; in experiment [12], 5.49 µM (active) and inactive. The max response in experiment [1] was -0.234% (inactive). The Potency entry in experiment [2], in experiment [9], in [10], in [13], in [14] and in experiment [15] was “inactive” throughout. Further, the Potency result in [16] and in [18] was “inactive” in each case. In addition, the outcome in [7] was inactive.
